One molecule from patent US20160355875, “METHODS AND KITS FOR DETECTING NUCLEIC ACID SEQUENCES OF INTEREST USING DNA-BINDING PROTEIN DOMAIN” (CELLECTIS, published 2016) can be followed below.

Some results are limits rather than exact numbers.

The experiment addresses T1, TALE RAGT2-Renila luciferase fusion (pCLS24992) (artificial, UniProt P14727 SEQ:21-699).
T1 chain: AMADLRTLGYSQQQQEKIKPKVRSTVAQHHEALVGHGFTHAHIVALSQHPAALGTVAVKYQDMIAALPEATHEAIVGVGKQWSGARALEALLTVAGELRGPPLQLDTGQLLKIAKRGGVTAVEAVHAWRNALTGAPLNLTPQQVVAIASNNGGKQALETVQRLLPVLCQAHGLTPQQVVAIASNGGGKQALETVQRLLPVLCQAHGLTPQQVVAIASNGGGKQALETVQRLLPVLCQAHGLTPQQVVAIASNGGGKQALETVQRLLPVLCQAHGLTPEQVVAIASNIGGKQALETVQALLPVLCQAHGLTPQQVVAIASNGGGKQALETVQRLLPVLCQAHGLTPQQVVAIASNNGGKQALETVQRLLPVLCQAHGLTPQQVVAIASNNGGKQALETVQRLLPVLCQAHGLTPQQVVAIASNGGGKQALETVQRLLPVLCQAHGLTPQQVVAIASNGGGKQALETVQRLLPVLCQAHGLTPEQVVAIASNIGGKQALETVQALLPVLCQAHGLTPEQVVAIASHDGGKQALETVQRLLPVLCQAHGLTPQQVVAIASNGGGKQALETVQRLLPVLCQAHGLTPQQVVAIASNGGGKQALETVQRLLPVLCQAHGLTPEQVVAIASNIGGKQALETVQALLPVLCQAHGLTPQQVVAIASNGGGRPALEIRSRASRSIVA
Nature of the experiment: mutation at T0 reduces luminescence by more than 60%; capture plus TALE binding. To be noted: tags: N-terminal His tag, C-terminal Renilla luciferase fusion; deltaN152 N-terminal domain, C11 C-terminal truncation; expressed in E. coli; label: biotin on bait; mismatched duplex. The procedure: Different ssDNA targets (SEQ ID NO 6-20) harboring unique or multiple mutations with respect to the ssDNA wild type pray (SEQ ID NO 5, 10 pmol) were synthesized and used to assess the specificity of TALE RAGT2-Renila detector system. We first studied the effect of increasing amount of mutation within the ssDNA target on the luminescence of TALE RAGT2-Renila according to the detection protocol described earlier. Briefly, 10 pmol of ssDNA wild type or mutated were incubated with the ssDNA biotinylated pray already immobilized on the streptavidine coated plate. The mixture was heated and allow to cool down to RT. After washing the well with high and low salt containing TBST buffers, an excess of TALE RAGT2-Renila was added to the well (^{˜}300 pmol total), the unbound was then removed by two low salt buffer washing steps and the reaction mixture was added to determine luminescence. The luminescence obtained for each of the ssDNA prays used is illustrated in FIG. 20.

B1: pray SEQ 6 :bait (dsDNA)
DNA 1: CATGGTTTATGGTTACTTATGG
DNA 2: GTACAAAAAAGCAGTCGACTAGGGATAACAGGGTAATTATATAAACCTAACCCTCTTAGCATGAAGGTACCATAAGTAACCATAAACAATG
In the case of B1, the binding signal is < 40 % of WT.
